# This is a sample that favours compounds with a hit; in the whole collection about 15% have one here.
# ALOX12 inh: inhibitors of human 12S-lipoxygenase ALOX12; P18054; Potency, µM (doses to about 108 µM), inactives show at the top dose activity change, negative = inhibition, hits mostly inhibitors; hit rate 1.1% among 580,000; purified 12hLO, xylenol orange hydroperoxide absorbance; AID 1671190
# Target sequence (P18054 whole entry, looked up): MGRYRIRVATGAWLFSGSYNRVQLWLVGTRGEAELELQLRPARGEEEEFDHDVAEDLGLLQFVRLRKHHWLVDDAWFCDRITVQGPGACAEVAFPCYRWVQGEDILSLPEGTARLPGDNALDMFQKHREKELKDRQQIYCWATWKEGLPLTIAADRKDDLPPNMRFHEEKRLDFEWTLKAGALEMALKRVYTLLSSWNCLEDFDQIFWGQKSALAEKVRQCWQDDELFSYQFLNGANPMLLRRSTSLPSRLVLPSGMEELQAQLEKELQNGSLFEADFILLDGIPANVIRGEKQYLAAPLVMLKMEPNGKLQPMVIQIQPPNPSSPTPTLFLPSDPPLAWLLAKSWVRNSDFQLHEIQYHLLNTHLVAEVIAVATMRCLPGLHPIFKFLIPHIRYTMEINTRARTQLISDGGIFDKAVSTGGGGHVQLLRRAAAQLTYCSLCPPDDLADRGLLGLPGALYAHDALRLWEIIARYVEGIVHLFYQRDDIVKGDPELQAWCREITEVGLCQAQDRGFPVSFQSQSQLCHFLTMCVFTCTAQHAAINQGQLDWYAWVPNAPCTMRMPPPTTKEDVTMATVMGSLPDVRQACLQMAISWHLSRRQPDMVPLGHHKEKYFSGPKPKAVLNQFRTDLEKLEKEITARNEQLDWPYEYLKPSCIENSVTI
#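 Hydroperoxide product was detected by ferrous iron/xylenol orange as the 573 to 405 nm absorbance ratio. Arachidonic acid at 40 uM (final) was turned over for 30 min at room temperature by 150 nM human 12hLO, pH 7.0 Hepes buffer, after 15 min compound preincubation.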
# VP16 counter: inhibits Gal4-VP16 luciferase reporter, ROR gamma counter-screen; Drosophila S2 Gal4-VP16 UAS-luciferase, luminescence, 20 h; Potency, µM (highest dose often 53.6 µM), inactives show at the highest dose activity, negative = inhibition, usual class: inhibitors; hit rate 3.5% among 310,000; AID 2546;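 note: Gal4-VP16 expression switched on by copper sulfate through the metallothionein promoter; nearly all actives have a fitted effect of over 50% in size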
# DT40 TDP1 no CPT: qHTS for Inhibitors of human tyrosyl-DNA phosphodiesterase 1 (TDP1): qHTS in cells in absence of CPT; DT40 Tdp1-/- hTDP1 cells, no CPT, ATP luminescence, 48 h; Potency, µM (doses to about 46.2 µM), for inactives: at the top dose activity change, negative = growth inhibition, most hits filed as inhibitors; hit rate 15% among 420,000; AID 686978, 2013; note: nearly all actives have a fitted effect of over 55% in size
#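 A cellular qHTS used chicken DT40 cells lacking endogenous Tdp1 but carrying stably transfected human TDP1. Compounds were applied without camptothecin, and cell growth kinetics were judged by ATP-dependent luminescence after ≥48 hr.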
# RORg inh: blocks mouse ROR gamma transcriptional activity; Potency, µM (highest dose often 53.6 µM), for the others: at the highest dose activity change, negative = inhibition, most hits filed as inhibitors; Drosophila S2 Gal4-RORgamma UAS-luciferase reporter, 20 h; P51450; hit rate 5.4% among 310,000; note: nearly all actives have a fitted effect of over 60% in size
#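 Read-out: Photinus luciferase luminescence; inhibitors lower reporter signal. Insect Schneider cells with Gal4-ROR gamma fusion under metallothionein promoter, UAS reporter; 700 uM final copper sulfate induction, 20 hr, ambient temperature.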
# TDP1 cell CPT: DT40-hTDP1 cell growth loss with CPT; chicken DT40 Tdp1-/-;hTDP1 cells + 20 nM CPT, ATP luminescence, 48 h; Potency, µM (doses to about 46.2 µM), without a hit: at the highest dose activity change, negative = growth inhibition, usual class: inhibitors; hit rate 12% among 420,000; note: nearly all actives have a fitted effect of over 55% in size
#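 Chicken DT40 Tdp1-/- cells complemented with human TDP1, 400 cells/well, exposed to compounds plus 20 nM camptothecin for at least 48 h at 37 C; viability read as ATP content by CellTiter-Glo luminescence.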
# ELG1 DNA repair: ELG1-dependent DNA repair inhibition; HEK293T ELG1-luciferase reporter, luminescence, 16 h; DNA damage induced by 5-fluorouridine; Potency, µM (highest dose often 46.1 µM), inactives show top-dose activity change, negative = inhibition, actives largely listed as inhibitors; hit rate 2.3% among 330,000; AID 504467; note: nearly all actives have a fitted effect of over 55% in size
#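 5-Fluorouridine DNA damage + compound/DMSO, 2,000 cells/well, 16 h, 37 °C/5% CO2. ONE-Glo, 30 min RT, luminescence. Readout = decrease in reporter signal.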
# * marks the source's active call; other numbers are inactive results; ? = inconclusive; . = not tested or not shown; [ ] = remark or other dose. Calls come from the whole dose curve; as a rule, active = well fitted curve in the direction sought with a large enough effect; inconclusive = small, poorly fitted or top-dose-only effect, or another doubt; inactive = no such curve, though single readings can be large; an effect the other way counts as inactive or inconclusive. % is set by controls: 0 for no effect and ±100 for the full control effect; potency is the fitted concentration of half-maximal effect.
SMILES,ALOX12 inh,VP16 counter,DT40 TDP1 no CPT,RORg inh,TDP1 cell CPT,ELG1 DNA repair
CN1C(=O)c2ccccc2Sc2ccc(NC(=O)NCc3ccccc3Br)cc21,0.0%,.,20.6µM*,.,16.4µM*,.
c1ccc(CCc2nc3ccccc3[nH]2)cc1,0.4%,-5.0%,?,1.8%,-23.4%,?
COc1ccccc1N1CCN(C(=O)c2ccccc2N(C)S(=O)(=O)c2ccc(C)cc2)CC1,-13.0%,10.7%,16.4µM*,34.6%,?,-9.9%
CC(C)CNC(=O)NC(=O)COC(=O)c1ccccc1Sc1ccc(C(F)(F)F)cc1[N+](=O)[O-],-26.6%,?,?,?,29.1µM*,5.2%
COC[C@@H]1CN(C(=O)Cc2cc(C)no2)C[C@H]1c1ccncc1,39.3%,.,.,.,.,.
O=C(Nc1cccc(F)c1)N1CCC(Oc2ncccc2C(=O)N2CCCCC2)C1 (centres undefined),6.8%,.,.,.,.,.
Cc1nn(-c2nc3c(c(=O)n(CC(N)=O)c(=O)n3C)n2CCc2ccccc2)c(C)c1C,-8.2%,.,.,.,.,.
CCN(CC)c1ccc(NC(=S)NC(=O)Cc2ccccc2)cc1,-21.3%,2.51µM*,?,2.51µM*,-24.7%,8.7%
O=C(Nc1ccc(C(F)(F)F)cc1[N+](=O)[O-])O[C@H]1[C@H](Cc2ccccc2)NS(=O)(=O)[C@H]2C[C@@H]3C=C[C@]12O3,8.4%,.,16.4µM*,.,20.6µM*,?
O=C(Nc1ccccc1F)c1ccc(COc2ccc(Cl)cc2Cl)o1,-11.2%,0.5%,-24.8%,-11.4%,0.4%,9.7%
CC1(C)c2[nH]c3ccccc3c2C[C@@H]2C(=O)N(c3cc(F)ccc3F)C(=O)N21,-13.0%,.,.,.,.,.
O=C(CSc1nnc(-c2ccncc2)n1C1CC1)c1cc2ccccc2o1,-15.6%,.,.,.,.,.
CCC1CCCCN1S(=O)(=O)c1ccc(NC(=O)c2cc(=O)c3c(C)cc(C)cc3o2)cc1 (centres undefined),-10.5%,.,14.6µM*,.,-27.1%,.
CS(=O)(=O)c1ccc(OCC2(CNCc3ccc(F)c(F)c3)C[C@@H](O)[C@@H](O)C2)cc1 (some centres undefined),28.8%,.,.,.,.,.
COc1cccc(/C=N/NC(=O)COc2cccc3cccnc23)c1O,-8.1%,12.6µM*,4.11µM*,2.24µM*,7.31µM*,?
CCCCCCCOC(=O)C1=C(C)Nc2ncnn2C1c1cccs1 (centres undefined),0.0%,5.8%,13µM*,-35.9%,?,?
COC(=O)c1ccc(C(C(=O)NC2CCCCC2)N(CCc2ccccc2)C(=O)Cc2cccs2)cc1 (centres undefined),-28.4%,-10.7%,6.51µM*,3.1%[10 µM],5.17µM*,2.0%
CCOc1ccc(NC(=O)CCC2CCN(c3cc(NC4CC4)ncn3)CC2)cc1,24.6%,.,.,.,.,.
C=C(C)CNC(=S)NNC(=O)c1ccncc1,43.7%,-7.1%,-26.3%,?,2.3%,7.7%
C[C@@H]1CCCCO[C@@H](CN(C)Cc2ccc3c(c2)OCO3)[C@@H](C)CN([C@H](C)CO)C(=O)c2cc(NS(=O)(=O)c3ccccc3)ccc2O1,-11.8%,.,10.3µM*,.,18.4µM*,.
O=C(Nc1nnc(SCc2ccc(F)cc2)s1)c1ccccn1,-9.9%,1.41µM*,5.17µM*,0.794µM*,2.59µM*,?
CSCCOC(=O)C1=C(C)NC(=O)CC1c1ccccc1Cl (centres undefined),-14.1%,-12.1%,?,31.3%,?,?
Cc1ccc(-c2nc(C3CCCN(S(=O)(=O)c4ccc(C)cc4)C3)no2)cc1 (centres undefined),24.3%[57.4 µM],?,?,3.8%,16.4µM*,?
COc1ccc(CC(=O)NCc2ccc3c(c2)CCN3C(=O)c2ccc(C)cc2)cc1OC,-8.9%,.,11.6µM*,.,13µM*,.
CCCCNc1cc(NC2CCCCC2)c2c3c(onc13)-c1ccccc1C2=O,1.5%,.,?,.,?,.
SMILES,ALOX12 inh,VP16 counter,DT40 TDP1 no CPT,RORg inh,TDP1 cell CPT,ELG1 DNA repair
COc1ccc(S(=O)(=O)NNC(=O)c2cc3cc4ccccc4nc3s2)cc1,?,22.4µM*,-3.6%,?,-7.9%,-3.0%
CCCN1CCN(CCCNC(=O)C2CCCN(c3nc4ccc(OCC)cc4s3)C2)CC1 (centres undefined),2.0%,0.1%,-1.1%,-1.1%,-8.1%,4.6%
COc1ccccc1OCC(=O)N/N=C/c1c(O)ccc2ccccc12,280.1%,2.51µM*,.,2.82µM*,.,-20.6%
CCn1c2ccccc2c2cc(NC(=O)CN(C)CC(=O)Nc3ccc(N4CCOCC4)cc3)ccc21,1.3%,-11.3%,23.1µM*,27.3%,?,?
Cc1nn2cc(-c3ccccc3)nc2s1,-0.9%,?,-18.2%,11.2µM*,-6.8%,?
Cc1nnsc1-c1nc2ccccc2n1C(CCc1ccccc1)c1nc2ccccc2[nH]1 (centres undefined),-21.7%,.,?,.,?,.
COc1ccc(NC(=O)c2cc(-c3ccncc3)nc3ccccc23)c(OC)c1,-5.8%,.,?,.,?,?
Cc1cccc(C(=O)N[C@H](C(=O)Nc2ccc(C)c(S(=O)(=O)N(C)C)c2)C(C)C)c1,-3.4%,-8.2%,14.6µM*,-0.7%,?,?
O=C(CCc1nc2ccccc2s1)NC1CCCCCCC1,6.6%,.,.,.,.,.
O=C(Nc1ccccc1C(=O)NC(Cc1ccccc1)C(=O)NC1CCCCCC1)c1ccccc1 (centres undefined),89.6%,-3.4%,23.1µM*,15.6%,?,?
O=C(Nc1nnc(-c2cc(Cl)ccc2Cl)o1)c1ccco1,10.2%,.,16.4µM*,.,?,?
CCCSc1nnc(NC(=O)Nc2ccc(C)cc2)s1,110.1%,-12.9%,?,-9.4%,?,1.7%
CCc1cccc(NC(=O)CCC(=O)N2CCSc3ccccc32)c1,342.2%,3.4%,?,7.6%,?,3.6%
C[C@@]12C(=O)Nc3ccc(F)cc3C(=O)N1[C@H]1c3ccccc3OC[C@@H]1[C@@H]2c1ccccc1,.,.,-10.2%,.,?,11.8%
O=C(O)c1ccc(N/N=C/c2ccc(-c3cc(Cl)ccc3Cl)o2)cc1,-24.0%,?,?,?,25.9µM*,?
CCOC(=O)C1CCN(Cc2cc(C(C)(C)C)c(O)c(C(C)(C)C)c2)CC1,0.0%,-2.0%,18.4µM*,1.1%,?,11.8%
Cc1ccc2nc(NC(=O)C3CC3C)sc2c1 (centres undefined),-28.6%,-12.6%,?,7.08µM*,?,?
CCOc1ccccc1CN1CCN(Cc2[nH]c3ccccc3c2C)CC1CCO (centres undefined),-26.4%,?,14.6µM*,?,?,-21.8%
COc1ccc(N2C(=O)/C(=C/c3ccc([N+](=O)[O-])cc3)N=C2C)cc1,-3.8%,-9.3%,?,17.2%,-16.0%,-6.9%
CCOC(=O)C1(CCCc2ccccc2)CCN(C(=O)CCc2cnn(C)c2)CC1,-5.3%,7.7%,?,37.4%,?,?
CC1=NN(c2ccccc2)C(=O)/C1=C\C=C1\N(C)c2ccccc2C1(C)C,-23.4%,-19.8%,23.1µM*,9.6%,?,?
Cc1ccc(CN2c3ccccc3S(=O)(=O)c3ccccc32)cc1,-19.3%,.,?,.,25.9µM*,.

# Compound activity: PubChem BioAssay, National Center for Advancing Translational Sciences (NCATS)
